# B1: unnamed (peptide)
# chain: NLDRSKISLPDFDDE
# B2: unnamed (peptide)
# chain: ANNQGPPNLPARDKS
# Assays:
# Assay in all cases: SPOT peptide array binding signal intensity (averaged, normalized) (arbitrary units (background-subtracted, floor 0; scale differs between SH3 domains)); higher = stronger binding of the SH3 domain to the peptide
# AgAbp1 = molecular target: AgAbp1
# How it was run: (§1)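 SH3 domains from four yeast species were expressed as GST fusions in E. coli BL21(DE3) and purified on glutathione Sepharose. Each was incubated at 10 μg/ml overnight at 4°C in TBS-based blocking buffer on cellulose membranes bearing synthetic 15-mer peptides, in which serines replaced cysteines. Bound protein was detected with anti-GST antibody, an HRP anti-mouse secondary and luminol, then imaged and quantified with Genespotter. The binding signal is the normalized, background-subtracted spot intensity averaged over replicates, in arbitrary units that are not the same from one domain to another.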
# AgBbc1 = molecular target: AgBbc1
# How it was run: as §1
# AgBem1-D1 = molecular target: AgBem1-D1
# How it was run: as §1
# AgBzz1-D1 = molecular target: AgBzz1-D1
# How it was run: as §1
# AgBzz1-D2 = molecular target: AgBzz1-D2
# How it was run: as §1
# AgCyk3 = molecular target: AgCyk3
# How it was run: as §1
# AgFus1 = molecular target: AgFus1
# How it was run: as §1
# AgHof1 = molecular target: AgHof1
# How it was run: as §1
# AgHse1 = molecular target: AgHse1
# How it was run: as §1
# AgLsb1 = molecular target: AgLsb1
# How it was run: as §1
# AgLsb4 = molecular target: AgLsb4
# How it was run: as §1
# AgMyo5 = molecular target: AgMyo5
# How it was run: as §1
# AgNbp2 = molecular target: AgNbp2
# How it was run: as §1
# AgRvs167 = molecular target: AgRvs167
# How it was run: as §1
# AgSho1 = molecular target: AgSho1
# How it was run: as §1
# AgSla1-D1-D2 = molecular target: AgSla1-D1-D2
# How it was run: as §1
# AgSla1-D3 = molecular target: AgSla1-D3
# How it was run: as §1
# CaAbp1-D1 = molecular target: CaAbp1-D1
# How it was run: as §1
# CaAbp1-D2 = molecular target: CaAbp1-D2
# How it was run: as §1
# CaBbc1 = molecular target: CaBbc1
# How it was run: as §1
# CaBem1-D1 = molecular target: CaBem1-D1
# How it was run: as §1
# CaBzz1-D1 = molecular target: CaBzz1-D1
# How it was run: as §1
# CaBzz1-D2 = molecular target: CaBzz1-D2
# How it was run: as §1
# CaCyk3 = molecular target: CaCyk3
# How it was run: as §1
# CaFus1 = molecular target: CaFus1
# How it was run: as §1
# CaHof1 = molecular target: CaHof1
# How it was run: as §1
# CaHse1 = molecular target: CaHse1
# How it was run: as §1
# CaLsb1 = molecular target: CaLsb1
# How it was run: as §1
# CaLsb4 = molecular target: CaLsb4
# How it was run: as §1
# CaMyo5 = molecular target: CaMyo5
# How it was run: as §1
# CaNbp2 = molecular target: CaNbp2
# How it was run: as §1
# CaRvs167 = molecular target: CaRvs167
# How it was run: as §1
# CaRvs167-3 = molecular target: CaRvs167-3
# How it was run: as §1
# CaSho1 = molecular target: CaSho1
# How it was run: as §1
# CaSla1-D1-D2 = molecular target: CaSla1-D1-D2
# How it was run: as §1
# CaSla1-D3 = molecular target: CaSla1-D3
# How it was run: as §1
# ScAbp1 = molecular target: ScAbp1
# How it was run: as §1
# ScBbc1 = molecular target: ScBbc1
# How it was run: as §1
# ScBem1-D1 = molecular target: ScBem1-D1
# How it was run: as §1
# ScBzz1-D1 = molecular target: ScBzz1-D1
# How it was run: as §1
# ScBzz1-D2 = molecular target: ScBzz1-D2
# How it was run: as §1
# ScCyk3 = molecular target: ScCyk3
# How it was run: as §1
# ScFus1 = molecular target: ScFus1
# How it was run: as §1
# ScHof1 = molecular target: ScHof1
# How it was run: as §1
# ScHse1 = molecular target: ScHse1
# How it was run: as §1
# ScLsb1 = molecular target: ScLsb1
# How it was run: as §1
# ScLsb2 = molecular target: ScLsb2
# How it was run: as §1
# ScLsb3 = molecular target: ScLsb3
# How it was run: as §1
# ScLsb4 = molecular target: ScLsb4
# How it was run: as §1
# ScMyo3 = molecular target: ScMyo3
# How it was run: as §1
# ScMyo5 = molecular target: ScMyo5
# How it was run: as §1
# ScNbp2 = molecular target: ScNbp2
# How it was run: as §1
# ScPex13 = molecular target: ScPex13
# How it was run: as §1
# ScRvs167 = molecular target: ScRvs167
# How it was run: as §1
# ScSho1 = molecular target: ScSho1
# How it was run: as §1
# ScSla1-D1-D2 = molecular target: ScSla1-D1-D2
# How it was run: as §1
# ScSla1-D3 = molecular target: ScSla1-D3
# How it was run: as §1
# SpAbp1-D1 = molecular target: SpAbp1-D1
# How it was run: as §1
# SpBbc1 = molecular target: SpBbc1
# How it was run: as §1
# SpBzz1-D1 = molecular target: SpBzz1-D1
# How it was run: as §1
# SpBzz1-D2 = molecular target: SpBzz1-D2
# How it was run: as §1
# SpCyk3 = molecular target: SpCyk3
# How it was run: as §1
# SpHof1 = molecular target: SpHof1
# How it was run: as §1
# SpHof1-2 = molecular target: SpHof1-2
# How it was run: as §1
# SpHof1-3 = molecular target: SpHof1-3
# How it was run: as §1
# SpHse1 = molecular target: SpHse1
# How it was run: as §1
# SpLsb1 = molecular target: SpLsb1
# How it was run: as §1
# SpLsb4 = molecular target: SpLsb4
# How it was run: as §1
# SpMyo1 = molecular target: SpMyo1
# How it was run: as §1
# SpNbp2 = molecular target: SpNbp2
# How it was run: as §1
# SpPex13 = molecular target: SpPex13
# How it was run: as §1
# SpRvs167 = molecular target: SpRvs167
# How it was run: as §1
# SpSla1-D1-D2 = molecular target: SpSla1-D1-D2
# How it was run: as §1
# SpSla1-D3 = molecular target: SpSla1-D3
# How it was run: as §1
binder,measurement,setting,value
B1,SPOT peptide array binding signal intensity,AgAbp1,4.5
same,SPOT peptide array binding signal intensity,AgBbc1,0.75
same,SPOT peptide array binding signal intensity,AgBem1-D1,5.5
same,SPOT peptide array binding signal intensity,AgBzz1-D1,26
same,SPOT peptide array binding signal intensity,AgBzz1-D2,14
same,SPOT peptide array binding signal intensity,AgCyk3,≤ 0
same,SPOT peptide array binding signal intensity,AgFus1,42
same,SPOT peptide array binding signal intensity,AgHof1,11.5
same,SPOT peptide array binding signal intensity,AgHse1,716
same,SPOT peptide array binding signal intensity,AgLsb1,≤ 0
same,SPOT peptide array binding signal intensity,AgLsb4,18
same,SPOT peptide array binding signal intensity,AgMyo5,≤ 0
same,SPOT peptide array binding signal intensity,AgNbp2,4
same,SPOT peptide array binding signal intensity,AgRvs167,7
same,SPOT peptide array binding signal intensity,AgSho1,11.5
same,SPOT peptide array binding signal intensity,AgSla1-D1-D2,≤ 0
same,SPOT peptide array binding signal intensity,AgSla1-D3,≤ 0
same,SPOT peptide array binding signal intensity,CaAbp1-D1,33.5
same,SPOT peptide array binding signal intensity,CaAbp1-D2,26
same,SPOT peptide array binding signal intensity,CaBbc1,8
same,SPOT peptide array binding signal intensity,CaBem1-D1,4
same,SPOT peptide array binding signal intensity,CaBzz1-D1,31
same,SPOT peptide array binding signal intensity,CaBzz1-D2,2.5
same,SPOT peptide array binding signal intensity,CaCyk3,≤ 0
same,SPOT peptide array binding signal intensity,CaFus1,283
same,SPOT peptide array binding signal intensity,CaHof1,1.5
same,SPOT peptide array binding signal intensity,CaHse1,21
same,SPOT peptide array binding signal intensity,CaLsb1,≤ 0
same,SPOT peptide array binding signal intensity,CaLsb4,≤ 0
same,SPOT peptide array binding signal intensity,CaMyo5,6.25
B2,SPOT peptide array binding signal intensity,AgAbp1,4.5
same,SPOT peptide array binding signal intensity,AgBbc1,0.25
same,SPOT peptide array binding signal intensity,AgBem1-D1,3.5
same,SPOT peptide array binding signal intensity,AgBzz1-D1,9.5
same,SPOT peptide array binding signal intensity,AgBzz1-D2,4
same,SPOT peptide array binding signal intensity,AgCyk3,≤ 0
same,SPOT peptide array binding signal intensity,AgFus1,≤ 0
same,SPOT peptide array binding signal intensity,AgHof1,1
same,SPOT peptide array binding signal intensity,AgHse1,≤ 0
same,SPOT peptide array binding signal intensity,AgLsb1,144
same,SPOT peptide array binding signal intensity,AgLsb4,4990
same,SPOT peptide array binding signal intensity,AgMyo5,≤ 0
same,SPOT peptide array binding signal intensity,AgNbp2,≤ 0
same,SPOT peptide array binding signal intensity,AgRvs167,274
same,SPOT peptide array binding signal intensity,AgSho1,≤ 0
same,SPOT peptide array binding signal intensity,AgSla1-D1-D2,≤ 0
same,SPOT peptide array binding signal intensity,AgSla1-D3,0.75
same,SPOT peptide array binding signal intensity,CaAbp1-D1,8
same,SPOT peptide array binding signal intensity,CaAbp1-D2,18.5
same,SPOT peptide array binding signal intensity,CaBbc1,20.5
same,SPOT peptide array binding signal intensity,CaBem1-D1,≤ 0
same,SPOT peptide array binding signal intensity,CaBzz1-D1,6.5
same,SPOT peptide array binding signal intensity,CaBzz1-D2,4.5
same,SPOT peptide array binding signal intensity,CaCyk3,≤ 0
same,SPOT peptide array binding signal intensity,CaFus1,≤ 0
same,SPOT peptide array binding signal intensity,CaHof1,≤ 0
same,SPOT peptide array binding signal intensity,CaHse1,38.8
same,SPOT peptide array binding signal intensity,CaLsb1,≤ 0
same,SPOT peptide array binding signal intensity,CaLsb4,5930
same,SPOT peptide array binding signal intensity,CaMyo5,0.5
same,SPOT peptide array binding signal intensity,CaNbp2,≤ 0
same,SPOT peptide array binding signal intensity,CaRvs167,2230
same,SPOT peptide array binding signal intensity,CaRvs167-3,3
same,SPOT peptide array binding signal intensity,CaSho1,≤ 0
same,SPOT peptide array binding signal intensity,CaSla1-D1-D2,≤ 0
same,SPOT peptide array binding signal intensity,CaSla1-D3,≤ 0
same,SPOT peptide array binding signal intensity,ScAbp1,7
same,SPOT peptide array binding signal intensity,ScBbc1,2
same,SPOT peptide array binding signal intensity,ScBem1-D1,≤ 0
same,SPOT peptide array binding signal intensity,ScBzz1-D1,5
same,SPOT peptide array binding signal intensity,ScBzz1-D2,1
same,SPOT peptide array binding signal intensity,ScCyk3,≤ 0
same,SPOT peptide array binding signal intensity,ScFus1,2
same,SPOT peptide array binding signal intensity,ScHof1,2
same,SPOT peptide array binding signal intensity,ScHse1,42.5
same,SPOT peptide array binding signal intensity,ScLsb1,645
same,SPOT peptide array binding signal intensity,ScLsb2,5
same,SPOT peptide array binding signal intensity,ScLsb3,7290
same,SPOT peptide array binding signal intensity,ScLsb4,4380
same,SPOT peptide array binding signal intensity,ScMyo3,≤ 0
same,SPOT peptide array binding signal intensity,ScMyo5,≤ 0
same,SPOT peptide array binding signal intensity,ScNbp2,≤ 0
same,SPOT peptide array binding signal intensity,ScPex13,472
same,SPOT peptide array binding signal intensity,ScRvs167,2820
same,SPOT peptide array binding signal intensity,ScSho1,≤ 0
same,SPOT peptide array binding signal intensity,ScSla1-D1-D2,≤ 0
same,SPOT peptide array binding signal intensity,ScSla1-D3,0.75
same,SPOT peptide array binding signal intensity,SpAbp1-D1,≤ 0
same,SPOT peptide array binding signal intensity,SpBbc1,≤ 0
same,SPOT peptide array binding signal intensity,SpBzz1-D1,6
same,SPOT peptide array binding signal intensity,SpBzz1-D2,≤ 0
same,SPOT peptide array binding signal intensity,SpCyk3,≤ 0
same,SPOT peptide array binding signal intensity,SpHof1,0.5
same,SPOT peptide array binding signal intensity,SpHof1-2,5.5
same,SPOT peptide array binding signal intensity,SpHof1-3,6.75
same,SPOT peptide array binding signal intensity,SpHse1,≤ 0
same,SPOT peptide array binding signal intensity,SpLsb1,91
same,SPOT peptide array binding signal intensity,SpLsb4,6520
same,SPOT peptide array binding signal intensity,SpMyo1,≤ 0
same,SPOT peptide array binding signal intensity,SpNbp2,≤ 0
same,SPOT peptide array binding signal intensity,SpPex13,≤ 0
same,SPOT peptide array binding signal intensity,SpRvs167,3210
same,SPOT peptide array binding signal intensity,SpSla1-D1-D2,≤ 0
same,SPOT peptide array binding signal intensity,SpSla1-D3,≤ 0
